Test results published in PubChem BioAssay AID1347165 (National Center for Advancing Translational Sciences (NCATS), 2019).
Screen size: about 220,000 compounds; about 5,700 (2.6%) were called active. Entries that show only a call come without a potency. Another 18% or so got no clear call; they are omitted. Calls follow the shape of the dose curve; as a rule, active = well fitted inhibition curve with a large enough effect; inconclusive = small, poorly fitted or top-dose-only effect; inactive = no such curve, though single readings can be large or run the other way. Many of the other results were omitted from the sample, so actives are more common in it than they were.

These compounds were tested against Lysine-specific demethylase 5B (Homo sapiens) (UniProt Q9UGL1) (assay: Primary screen for KDM5B Histone Demethylases FDH-coupled qHTS). Conditions: FDH-coupled NADH fluorescence (FDH is formaldehyde dehydrogenase); series mostly up to 57.7 µM.
Lysine-specific demethylase 5B (Homo sapiens), sequence (Q9UGL1 whole entry, looked up): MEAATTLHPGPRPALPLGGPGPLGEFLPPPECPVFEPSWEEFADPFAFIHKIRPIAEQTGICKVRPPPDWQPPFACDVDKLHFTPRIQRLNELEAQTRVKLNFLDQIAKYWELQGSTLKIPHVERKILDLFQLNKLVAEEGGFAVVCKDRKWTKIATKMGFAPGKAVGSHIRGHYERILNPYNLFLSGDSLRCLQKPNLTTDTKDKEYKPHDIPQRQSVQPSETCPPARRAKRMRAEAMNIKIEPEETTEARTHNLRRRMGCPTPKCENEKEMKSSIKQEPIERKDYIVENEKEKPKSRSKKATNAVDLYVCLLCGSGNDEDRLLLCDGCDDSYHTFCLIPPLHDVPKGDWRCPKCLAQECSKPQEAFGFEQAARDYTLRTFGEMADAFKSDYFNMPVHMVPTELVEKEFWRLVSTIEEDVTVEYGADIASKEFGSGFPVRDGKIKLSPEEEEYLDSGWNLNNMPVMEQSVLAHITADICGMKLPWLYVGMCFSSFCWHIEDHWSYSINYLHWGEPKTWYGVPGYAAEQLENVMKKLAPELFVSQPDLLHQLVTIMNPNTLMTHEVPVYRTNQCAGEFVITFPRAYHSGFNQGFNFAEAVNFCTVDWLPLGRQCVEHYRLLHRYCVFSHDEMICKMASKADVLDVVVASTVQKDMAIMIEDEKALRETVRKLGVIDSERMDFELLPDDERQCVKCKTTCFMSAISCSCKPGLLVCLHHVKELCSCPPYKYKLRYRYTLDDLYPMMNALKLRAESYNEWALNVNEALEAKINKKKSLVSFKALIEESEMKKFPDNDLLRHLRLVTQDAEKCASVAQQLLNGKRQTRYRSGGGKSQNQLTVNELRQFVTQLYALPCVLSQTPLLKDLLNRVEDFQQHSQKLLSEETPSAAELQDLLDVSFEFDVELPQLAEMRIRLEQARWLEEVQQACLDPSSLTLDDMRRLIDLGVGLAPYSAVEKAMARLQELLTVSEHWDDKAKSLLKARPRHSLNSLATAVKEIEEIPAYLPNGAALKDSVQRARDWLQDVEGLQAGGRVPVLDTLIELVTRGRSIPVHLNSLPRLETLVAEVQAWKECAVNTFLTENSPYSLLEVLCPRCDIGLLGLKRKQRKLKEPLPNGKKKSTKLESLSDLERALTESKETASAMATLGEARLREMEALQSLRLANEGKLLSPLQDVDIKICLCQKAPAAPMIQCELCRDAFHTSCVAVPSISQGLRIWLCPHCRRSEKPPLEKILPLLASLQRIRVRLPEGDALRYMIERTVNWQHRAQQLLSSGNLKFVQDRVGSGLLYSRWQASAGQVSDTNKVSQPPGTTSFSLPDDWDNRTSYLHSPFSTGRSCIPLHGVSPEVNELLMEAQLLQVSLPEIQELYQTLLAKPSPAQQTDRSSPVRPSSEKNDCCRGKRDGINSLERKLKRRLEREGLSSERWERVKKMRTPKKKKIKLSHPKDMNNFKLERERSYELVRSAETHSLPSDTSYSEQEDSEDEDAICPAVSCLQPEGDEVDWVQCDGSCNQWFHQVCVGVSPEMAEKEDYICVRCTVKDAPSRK
Description: Assay Submitter (PI): Qin Yan, Ph.D. (Yale University) and Xiaodong Cheng, Ph.D. (MD Anderson) This project was funded as part of the NCI NEXT Program and Chemical Biology Consortium (CBC) The histone demethylases, KDM5A and KDM5B catalyze the demethylation of lysine 4 on histone H3 (H3K4me3/2). They are overexpressed in a variety of cancers and have been implicated in cancer cell growth, metastasis, drug resistance, and tumor growth. KDM5A is amplified and overexpressed in breast and gastric cancer; and is translocated in leukemia. While KDM5B is highly expressed in human mammary tumors and breast cancer cell lines, but not in normal adult breast tissue. Moreover, knockdown of KDM5B leads to upregulation of tumor suppressor genes, including BRCA1. The goal of this project is to employ qHTS to identify selective small molecule inhibitors of KDM5A/B demethylase activity to better understand the role of KDM5 in cancer and to develop novel therapies. We employed an FDH-coupled assay previously reported by Sakurai et al. to monitor in vitro KDM5 demethylase activity. Compounds showing dose response inhibition are re-acquired, validated, and tested for non-specific interference with the formaldehyde dehydrogenase (FDH) counterscreen. True inhibitors are validated using an AlphaLisa secondary screen, which employs an H3K4(me2-1)-specific antibody to monitor demethylation of a biotin-tagged H3K4(me3) peptide substrate. Inhibitors are profiled against KDM4A and KDM6A AlphaLisa counterscreens to determine level of demethylase specificity; and against the TruHits counterscreen to eliminate non-specific inhibitory activity on the AlphaLISA detection method. Selective inhibitors identified from the primary and secondary screening are tested in cells using immunofluorescence to monitor global H3K4 tri-methylation as a measure of KDM5A/B inhibition. Early Translation Branch (ETB) National Center for Advancing Translational Sciences (NCATS), Rockville, MD National Institute of Health (NIH), Bethesda, Maryland [1] Sakurai, M et al. A miniaturized screen for inhibitors of Jumonji histone demethylases. Mol Biosyst. 2010 Feb;6(2):357-64. doi: 10.1039/b912993f. Epub 2009 Oct 8.
Materials: 1536-well Black, solid bottom, medium binding assay plate is purchased from Greiner Bio-one. The enzymes (KDM5B) and substrate (H3K4me3/2) are provided by the principal investigators. The buffer for this assay is composed of 50mM HEPES at pH 7.5 with 0.01% Tween-20. FDH coupled Demethylase qHTS protocol: Three microliter enzyme mix (buffer + 200nM KDM5BDeltaAP final concentration) is dispensed into the assay plate using the BioRAPTR Flying Reagent Dispenser (FRD; […]). Compound (at various final concentration) and control solution is pin transferred to the assay plate using the Kalypsys 1536-pin tool apparatus. The assay plate is incubated for 10 min at room temperature followed by addition of 1uL substrate mix (buffer + 100uM ascorbic acid, 50uM ferrous ammonium sulfate, 12.5uM H3K4Me3, 25uM a-ketoglutarate, 0.25 mM NAD+, 0.25 U/mL formaldehyde dehydrogenase using the FRD yielding a total reaction volume of 4 uL. Initial fluorescence (Read1) is detected using the PerkinElmer ViewLux plate reader equipped with 340 nm excitation and 450 nm emission filters. The final fluorescence (Read2) signal is obtained after 30 min of room temperature incubation. Delta RFU is calculated (Read2 - Read1) and is used to generated dose response curves.
Also: nearly all actives have a fitted effect of over 70% in size.
Potency is read from the fitted curve at half-maximal effect.

**Q.** `COc1ccc(Nc2ccccc2)cc1` was tested. Which Potency did it give?
**A.** inactive

**Q.** Which Potency does the source give for `CN(C)C(=O)c1ccc(OCc2coc(-c3cccc(F)c3)n2)cc1` here?
**A.** inactive

**Q.** How did the Potency turn out when `CN(CC1CCN(CCc2cccc(F)c2)CC1)C(=O)c1cn2cccnc2n1` was run?
**A.** 28.2 µM (active)

**Q.** How did the Potency turn out when `COCCNc1nc2c(c(=O)n(C)c(=O)n2C)n1CCc1ccccc1` was run?
**A.** inactive

**Q.** Which Potency does the source give for `CCNC(=O)NC(=O)CN1CCCC(c2nc3ccccc3o2)C1` (stereo unspecified) here?
**A.** inactive

**Q.** `O=C(CCNc1cnc2cnccn12)NC1CCN(Cc2ccccc2)CC1` was tested. Which Potency did it give?
**A.** 22.4 µM (active)

**Q.** With `CC(C)NC(=O)C1(CCO)CCN(c2ncccn2)C1` (stereo unspecified) as the compound, how does the Potency read?
**A.** 31.6 µM (active)

**Q.** How did the Potency turn out when `Brc1ccc(/C=N/N=C/c2ccc(Br)s2)s1` was run?
**A.** inactive

**Q.** For `Cc1ccc(C)n1-c1c(C(=O)NCCN2CCOCC2)sc2ncccc12`, which Potency is on record?
**A.** inactive

**Q.** `COc1ccc(Nc2cc3c(nc2-c2ccccc2)nc(C(=O)NCCN(C)C)n3C)cn1` was tested. Which Potency did it give?
**A.** 31.6 µM (active)

**Q.** For `O=C(/C=C/c1ccc(Cl)cc1Cl)Nc1ccc(-c2ccccc2)cc1`, which Potency is on record?
**A.** inactive

**Q.** How did the Potency turn out when `COc1ccc(OC)c(CC(C(=O)Nc2ccc(F)cc2)c2nn[nH]n2)c1` (stereo unspecified) was run?
**A.** inactive

**Q.** For `CC(=O)N1CCN(C(=O)C[C@@H]2c3nc(NC(=O)c4cccs4)sc3C[C@@H]3[C@](C)(CO)[C@H](O)CC[C@]32C)CC1`, which Potency is on record?
**A.** inactive

**Q.** `CC(C)CNc1ccc2nnc(-c3ccccn3)n2n1` was tested. Which Potency did it give?
**A.** 31.6 µM (active)

**Q.** How did the Potency turn out when `CC(=O)c1ccc(NC(=O)N2CCc3c(nc(-c4ccc(F)cc4)[nH]c3=O)C2)cc1` was run?
**A.** 25.1 µM (active)

**Q.** How did the Potency turn out when `O=C(NC1CCCCC1)c1ccc2c(c1)N(Cc1ccc(Cl)cc1)C(=O)c1ccccc1S2=O` (stereo unspecified) was run?
**A.** inactive

**Q.** For `CCOc1ccc(C(=O)N2CC(=O)Nc3ccc(C)cc3C2c2ccccc2)cc1` (stereo unspecified), which Potency is on record?
**A.** inactive

**Q.** `COc1ccc2c(C)c(CC(=O)NCc3ccco3)c(=O)oc2c1` was tested. Which Potency did it give?
**A.** inactive

**Q.** `CC(Sc1ncnc2nc[nH]c12)C(=O)NCc1ccc(Cl)c(Cl)c1` (stereo unspecified) was tested. Which Potency did it give?
**A.** inactive

**Q.** For `CN1CCN([C@H]2CCN(C(=O)Cc3cccc(O)c3)C[C@H]2CCCO)CC1`, which Potency is on record?
**A.** inactive

**Q.** With `Cc1ccc(-c2nc(C3CC(=O)N(c4ccc(Cl)cc4)C3)no2)cc1C` (stereo unspecified) as the compound, how does the Potency read?
**A.** inactive

**Q.** How did the Potency turn out when `c1ccc(CNCc2cccc3ccccc23)cc1` was run?
**A.** inactive

**Q.** For `COCCn1c(C(=O)NCc2ccncc2)nc2ccccc2c1=O`, which Potency is on record?
**A.** inactive

**Q.** `O=C(Cn1ncn2nc(-c3cccs3)cc2c1=O)N1CCCCCC1` was tested. Which Potency did it give?
**A.** inactive

**Q.** For `COc1ccc(NC(=O)C2CCCN(Cc3nc(-c4ccc(OC)c(OC)c4)no3)C2)cc1OC` (stereo unspecified), which Potency is on record?
**A.** inactive

**Q.** How did the Potency turn out when `COc1ccc(F)cc1-c1ncc2c(n1)OCCN(CC1CC1)C2=O` was run?
**A.** 35.5 µM (active)

**Q.** With `Cn1c(COc2ccccc2Cl)nnc1SCCn1cccn1` as the compound, how does the Potency read?
**A.** inactive

**Q.** How did the Potency turn out when `N#CC1=C(N)Oc2n[nH]c(-c3ccc4c(c3)OCO4)c2C1c1cccc(O)c1` (stereo unspecified) was run?
**A.** inactive

**Q.** For `O=C(Nc1cccc(Cl)c1)[C@@H]1C[C@H](c2ccc(F)cc2)N([S+](=O)([O-])C2CC2)C1`, which Potency is on record?
**A.** inactive

**Q.** With `O=[N+]([O-])c1cccc(-c2noc([C@@H]3C[C@@H](O)CN3Cc3cccc(OC(F)(F)F)c3)n2)c1` as the compound, how does the Potency read?
**A.** inactive

**Q.** `CSc1ncc(C(=O)Nc2ccc(Cl)cc2)c(C(F)(F)F)n1` was tested. Which Potency did it give?
**A.** inactive
